Data as given in PubChem BioAssay (EPA / NIEHS).
Inconclusive results are not listed. Active and inactive are the calls of the source. The calls were made as follows, unless noted: active = hit-call score of the fitted dose curve at least 0.9, where 1 is the maximum; inactive = score below 0.9.

Key:
[1] = TOX21_p53_BLA_p2_viability: Viability Assessment in the Tox21 HCT-116 p53 Agonism Beta-lactamase Assay, Phase 2 (AID 2283591; active = hit-call score of the fitted dose curve at least 0.9, where 1 is the maximum;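 also: compound exposure lasted 16 h at 37 °C; actives lower the ATP signal meaning cytotoxicity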)
Procedure, shortened: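 HCT-116 p53-bla cells (4000/well) rested 5 h at 37C, then received compounds in DMSO (217-fold dilution) for 16 h at 37C, 5% CO2. After the CCF4 read, CellTiter-Glo was added; ATP luminescence was read after 30 min at room temperature.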

[2] = TOX21_p53_BLA_p3_viability: Viability Assessment in the Tox21 HCT-116 p53 Agonism Beta-lactamase Assay, Phase 3 (AID 2283593; active = hit-call score of the fitted dose curve at least 0.9, where 1 is the maximum;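 also: cells exposed to compound for 16 h before reading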)
Procedure, shortened: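 HCT-116 cells (4000/well) rested 5 h at 37C, then got DMSO compounds by pin tool (217-fold dilution) for 16 h at 37C, 5% CO2. After the bla read, CellTiter-Glo was added and luminescence read at 30 min, room temperature.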

[3] = TOX21_p53_BLA_p4_viability: Viability Assessment in the Tox21 HCT-116 p53 Agonism Beta-lactamase Assay, Phase 4 (AID 2283597; active = hit-call score of the fitted dose curve at least 0.9, where 1 is the maximum;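 also: hits lower the luminescence signal meaning cytotoxicity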)
Procedure, shortened: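 4000 HCT116 cells per well; 5 h attachment; compounds from DMSO, 217-fold dilution; 16 h at 37C. Then CCF4-AM, 2 h RT, followed by CellTiter-Glo, 30 min RT, luminescence. Decrease = cytotoxicity.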

[4] = biological target: Cellular tumor antigen p53 (Homo sapiens) (UniProt P04637); experiment: TOX21_p53_BLA_p5_ratio: Tox21 HCT-116 p53 Agonism Beta-lactamase Assay, Ratio, Phase 5 (AID 2283599; active = hit-call score of the fitted dose curve at least 0.9, where 1 is the maximum)
Cellular tumor antigen p53 (Homo sapiens), sequence (P04637 whole entry, looked up): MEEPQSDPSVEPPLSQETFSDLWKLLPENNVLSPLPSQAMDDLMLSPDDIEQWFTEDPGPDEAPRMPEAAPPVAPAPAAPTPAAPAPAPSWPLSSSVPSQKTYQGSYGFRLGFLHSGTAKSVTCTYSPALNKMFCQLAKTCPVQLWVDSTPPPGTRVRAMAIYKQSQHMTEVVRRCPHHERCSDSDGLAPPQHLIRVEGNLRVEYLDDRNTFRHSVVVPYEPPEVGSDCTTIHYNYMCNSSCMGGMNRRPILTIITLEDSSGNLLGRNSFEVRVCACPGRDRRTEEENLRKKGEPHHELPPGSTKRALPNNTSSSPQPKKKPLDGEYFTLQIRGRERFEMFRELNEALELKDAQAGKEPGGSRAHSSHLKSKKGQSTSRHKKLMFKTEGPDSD
Procedure, shortened: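 HCT-116 cells carrying a p53-inducible beta-lactamase reporter were seeded at 4000 cells/well and dosed after 5 h with compound in DMSO (217-fold dilution). After 16 h at 37C, CCF4-AM substrate was added for 2 h, and the 460/530 nm emission ratio was scored as gain-of-signal versus DMSO.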

[5] = CCTE_Shafer_MEA_dev_firing_rate_mean: CCTE's Neural Network Formation Assay for Mean Firing Rate, Shafer Lab (AID 2284031)
Procedure, shortened: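 Read-out: spike count/recording length, averaged over active electrodes, then AUC across days 5, 7, 9, 12. Rat cortical cultures on MEA; continuous 12-day exposure, media and treatment renewed DIV 5, 9; DMSO baseline.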

[6] = CCTE_Shafer_MEA_dev_per_burst_spike_percent: CCTE's Neural Network Formation Assay for Percent of Spikes in a Burst, Shafer Lab (AID 2284032)
Procedure, shortened: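 Value is trapezoidal AUC over recordings on days 5, 7, 9 and 12 of the well-mean fraction of spikes falling in single-electrode bursts; rat cortical cultures exposed continuously from plating, treatment renewed DIV 5 and 9, fitted downward against DMSO.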

[7] = CCTE_Shafer_MEA_dev_active_electrodes_number: CCTE's Neural Network Formation Assay for Number of Active Electrodes, Shafer Lab (AID 2284040; active = hit-call score of the fitted dose curve at least 0.9, where 1 is the maximum)
Procedure, shortened: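 Developing rat cortical networks on MEAs, exposed DIV 0–12. Value is the AUC of active-electrode counts (≥5 spikes/min) from days 5, 7, 9, 12, relative to DMSO.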

[8] = CCTE_Shafer_MEA_dev_burst_rate: CCTE's Neural Network Formation Assay for Burst Rate, Shafer Lab (AID 2284042)
Procedure, shortened: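 Developmental network assay measuring how 12-day exposure of rat cortical neuron cultures alters bursting on extracellular MEA recordings. Values are AUC of well-mean burst rate across four recording days, relative to DMSO vehicle.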

[9] = CCTE_Shafer_MEA_dev_bursting_electrodes_number: CCTE's Neural Network Formation Assay for Number of Bursting Electrodes, Shafer Lab (AID 2284043; active = hit-call score of the fitted dose curve at least 0.9, where 1 is the maximum)
Procedure, shortened: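 Counted: electrodes with burst rate ≥1 per 2 min in each well. Cells: primary rat cortex, 1.5 x 10^5/well, on 16-electrode MEA wells. Exposure: DIV 0–12, compound renewed DIV 5 and 9. Recording days 5, 7, 9, 12; AUC vs DMSO baseline.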

[10] = CCTE_Shafer_MEA_dev_per_burst_interspike_interval: CCTE's Neural Network Formation Assay for Burst Interspike Interval, Shafer Lab (AID 2284044)
Procedure, shortened: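 Primary rat cortical neurons on 48-well MEA plates, exposed from day 0 through day 12, treatment renewed at DIV 5 and 9. Within-burst interspike interval recorded days 5, 7, 9, 12, well-averaged, summarised as AUC; negative fit versus DMSO.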

[11] = CCTE_Shafer_MEA_dev_burst_duration_mean: CCTE's Neural Network Formation Assay for Mean Burst Duration, Shafer Lab (AID 2284045)
Procedure, shortened: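 Network-formation assay in primary rat cortical neurons; treatment spans twelve days of development. Mean burst duration per well is integrated by trapezoidal AUC and fitted in the loss-of-signal direction against DMSO baseline.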

[12] = CCTE_Shafer_MEA_dev_interburst_interval_mean: CCTE's Neural Network Formation Assay for Mean Interburst Interval, Shafer Lab (AID 2284046);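 also: well-mean interburst interval of bursting electrodes as AUC over four recording days; curve fitted for decrease in interburst interval relative to DMSO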
Procedure, shortened: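 Network formation assay in primary rat cortical cultures, exposed from DIV 0 to 12. Mean interburst interval per well, integrated as AUC over four recordings.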

[13] = CCTE_Shafer_MEA_dev_network_spike_number: CCTE's Neural Network Formation Assay for Number of Network Spikes, Shafer Lab (AID 2284048);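 also: synchronized bursts across electrodes counted on days 5 7 9 12 and integrated as AUC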
Procedure, shortened: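 Extracellular recordings from 16-electrode wells track network formation in rat cortical cultures under continuous treatment from plating. The endpoint is network spike number, expressed as AUC across DIV 5–12 relative to DMSO vehicle.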

[14] = CCTE_Shafer_MEA_dev_network_spike_peak: CCTE's Neural Network Formation Assay for Mean Number of Electrodes in Network Spike, Shafer Lab (AID 2284049)
Procedure, shortened: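 Continuous 12-day exposure of rat cortical cultures, starting at plating, on MEA plates. Endpoint: electrodes participating in network-spike peaks, AUC across DIV 5–12, DMSO as negative control.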

[15] = CCTE_Shafer_MEA_dev_spike_duration_mean: CCTE's Neural Network Formation Assay for Mean Spike Duration, Shafer Lab (AID 2284051);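 also: mean network spike duration pooled as area under curve over DIV 5 to 12 recordings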
Procedure, shortened: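 With DMSO as baseline, loss of mean network spike duration was scored from extracellular recordings of rat cortical neurons on MEA plates. Exposure spanned plating to DIV 12; the four recording days were collapsed into one AUC value.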

[16] = CCTE_Shafer_MEA_dev_network_spike_duration_std: CCTE's Neural Network Formation Assay for Standard Deviation of Network Spike Duration, Shafer Lab (AID 2284052);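 also: area under curve of spike duration SD across recording days 5 to 12; hits are decreases in network spike duration SD versus DMSO vehicle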
Procedure, shortened: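 Developing networks of rat cortical neurons were exposed over twelve days in vitro on 48-well MEA plates. Trapezoidal AUC of recordings (DIV 5–12) was analysed for signal loss relative to DMSO vehicle.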

[17] = CCTE_Shafer_MEA_dev_per_network_spike_spike_number_mean: CCTE's Neural Network Formation Assay for Mean Number of Spikes in a Network Spike, Shafer Lab (AID 2284053)
Procedure, shortened: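 First, rat cortical cells (1.5 x 10^5/well) were seeded onto MEA wells; second, dosing began at plating and was refreshed on DIV 5 and 9; finally, network-spike spike counts across DIV 5–12 were summarized as AUC.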

[18] = CCTE_Shafer_MEA_dev_per_network_spike_spike_percent: CCTE's Neural Network Formation Assay for Percent of Spikes in a Network Spike, Shafer Lab (AID 2284054)
Procedure, shortened: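 Developing networks of rat cortical neurons are dosed at day 0 and recorded extracellularly four times up to day 12. The endpoint is the area under the curve of percent spikes in network spikes, fitted in the negative direction relative to DMSO.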

[19] = CCTE_Shafer_MEA_dev_LDH: CCTE's Lactate Dehydrogenase Assay for Cytotoxicity in the Neural Network Formation Assay, Shafer Lab (AID 2284068; active = hit-call score of the fitted dose curve at least 0.9, where 1 is the maximum;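 also: exposure for twelve days from plating with re-dosing on DIV 5 and 9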)
Procedure, shortened: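 Developing rat cortical networks on MEA plates are exposed to compound for 12 days from plating. LDH activity is measured spectrophotometrically, with DMSO as baseline.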

[20] = CCTE_Shafer_MEA_dev_AB: CCTE's Alamar Blue Assay for Cytotoxicity in the Neural Network Formation Assay, Shafer Lab (AID 2284083; active = hit-call score of the fitted dose curve at least 0.9, where 1 is the maximum;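 also: resazurin reduction fluorescence as viability of cultured neurons; twelve days of exposure from plating with re-dosing on DIV 5 and 9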)
Procedure, shortened: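 Cytotoxicity companion to the developmental MEA: primary rat cortical neurons, 12-day exposure starting day 0, compound refreshed DIV 5 and 9; resazurin fluorescence, fitted against DMSO vehicle.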

[21] = CCTE_Shafer_MEA_dev_mutual_information_norm: CCTE's Neural Network Formation Assay for Mutual Information Normalization, Shafer Lab (AID 2284091)
Procedure, shortened: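 Exposure of primary rat cortical neurons began at plating and ran to DIV 12, with full media and treatment renewal after DIV 5 and 9 recordings. Mutual information AUC (DIV 5–12) was analysed for loss versus DMSO.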

[22] = CCTE_Shafer_MEA_dev_correlation_coefficient_mean: CCTE's Neural Network Formation Assay for Mean Correlation Coefficient, Shafer Lab (AID 2284093)
Procedure, shortened: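 Extracellular firing from rat cortical networks on 48-well MEAs, DMSO-referenced, negative fitting direction. Compound present from plating to DIV12; mean pairwise correlation per well integrated over DIV5–12 recordings by trapezoidal AUC.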

[23] = CCTE_Mundy_HCI_Cortical_Synap_Neur_Matur_NeuriteSpotCountPerNeuriteLength: CCTE's Synaptogenesis and Neurite Maturation Assay in rat cortical cells for Neurite Spot Count per Neurite Length, Mundy Lab (AID 2284210)
Procedure, shortened: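 Neurite-associated synapse density (synaptophysin puncta per unit neurite length) is measured by fluorescence high-content imaging in rat cortical cultures treated from DIV 7 and fixed at DIV 12, with DMSO as negative control.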

[24] = CCTE_Mundy_HCI_Cortical_NOG_NeuriteLength: CCTE's Neurite Outgrowth Assay in rat cortical cells for Neurite Length, Mundy Lab (AID 2284213)
Procedure, shortened: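 First, rat primary cortical cells were plated and, 2 h later, given test chemical as a 1/10 dilution. Finally, βIII-tubulin immunostaining enabled automated imaging of neurite length.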

[25] = CCTE_Mundy_HCI_Cortical_Synap_Neur_Matur_NeuriteLength: CCTE's Synaptogenesis and Neurite Maturation Assay in rat cortical cells for Neurite Length, Mundy Lab (AID 2284214)
Procedure, shortened: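 Read-out: high-content imaging of MAP2-labelled neurites, with synaptophysin and Hoechst co-stain, in rat cortical cultures fixed at DIV 12. Activity fitted in positive direction relative to DMSO baseline.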

[26] = CCTE_Mundy_HCI_Cortical_Synap_Neur_Matur_NeuriteSpotCountPerNeuron: CCTE's Synaptogenesis and Neurite Maturation Assay in rat cortical cells for Neurite Spot Count per Neuron Count, Mundy Lab (AID 2284215)
Procedure, shortened: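 Rat primary cortical cultures given AraC at DIV 5, dosed from DIV 7 to DIV 12 with media change. Fixed, stained for MAP2, synaptophysin and Hoechst; neurite-associated synaptophysin puncta per neuron quantified by high-content imaging versus DMSO.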

[27] = CCTE_Mundy_HCI_Cortical_Synap_Neur_Matur_SynapseCount: CCTE's Synaptogenesis and Neurite Maturation Assay in rat cortical cells for Synapse Count, Mundy Lab (AID 2284218)
Procedure, shortened: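 Read-out: synapse number per neuron, automated high-content imaging of fixed cells immunostained for MAP2 and synaptophysin plus Hoechst nuclei. Rat primary cortical cultures, AraC at DIV 5, chemical dosing DIV 7–12. Positive-direction fit relative to DMSO.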

[28] = CCTE_Mundy_HCI_hN2_NOG_NeuriteLength: CCTE's Neurite Outgrowth Assay in human hN2 cells for Neurite Length, Mundy Lab (AID 2284220; active = hit-call score of the fitted dose curve at least 0.9, where 1 is the maximum)
Procedure, shortened: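 Using βIII-tubulin immunofluorescence and Hoechst nuclear counterstain, this component quantifies neurite length in hNP1-derived neurons.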

[29] = CCTE_Mundy_HCI_hN2_NOG_NeuronCount: CCTE's Neurite Outgrowth Assay in human hN2 cells for Neuron Count, Mundy Lab (AID 2284221; active = hit-call score of the fitted dose curve at least 0.9, where 1 is the maximum)
Procedure, shortened: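 Read-out is the number of betaIII-tubulin-positive neurons imaged by automated high-content analysis, with DMSO as negative control.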

[30] = CCTE_Mundy_HCI_Cortical_Synap_Neur_Matur_CellBodySpotCount: CCTE's Synaptogenesis and Neurite Maturation Assay in rat cortical cells for Cell Body Spot Count, Mundy Lab (AID 2284223)
Procedure, shortened: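 Primary rat cortical cultures, AraC added at DIV 5; dosed DIV 7 through DIV 12 […]. Fixed, stained for MAP2 and synaptophysin with Hoechst; cell body-associated synaptophysin puncta per neuron counted by high-content imaging, loss vs DMSO.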

[31] = CCTE_Mundy_HCI_Cortical_NOG_NeuronCount: CCTE's Neurite Outgrowth Assay in rat cortical cells for Neuron Count, Mundy Lab (AID 2284236; active = hit-call score of the fitted dose curve at least 0.9, where 1 is the maximum;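 also: neurons counted by imaging betaIII-tubulin and Hoechst stained cortical cells; cells exposed to compound for about 48 hours before fixation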)
Procedure, shortened: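 Read-out: neuron number by high-content imaging of betaIII-tubulin (Alexa Fluor-488) and Hoechst-labelled rat primary cortical cells.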

[32] = CCTE_Mundy_HCI_hNP1_Casp3_7: CCTE's Caspase-Glo 3/7 Assay in human neuroprogenitor cells for Apoptosis, Mundy Lab (AID 2284240)
Procedure, shortened: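 Neuroepithelial-lineage stem cells from WA09 embryonic cells were treated with chemicals after 40–44 h of culture. Twenty-four hours later, caspase-3/7 activation was detected luminescently after a 30 min room-temperature reagent step, with DMSO as baseline.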

[33] = CCTE_Mundy_HCI_Cortical_Synap_Neur_Matur_NeuronCount: CCTE's Synaptogenesis and Neurite Maturation Assay in rat cortical cells for Neuron Count, Mundy Lab (AID 2284242; active = hit-call score of the fitted dose curve at least 0.9, where 1 is the maximum)
Procedure, shortened: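 Rat cortical cultures; AraC DIV 5; chemical dosing + media change DIV 7 to DIV 12 (288.33 h readout). Fix, Hoechst, anti-MAP2/anti-synaptophysin immunostain; HCI neuron count vs DMSO baseline.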

Measured: AC50

CN[C@]1(c2ccccc2Cl)CCCCC1=O
active: [19] 9.27 µM
inactive: all other assays above
